Test results taken from PubChem BioAssay (NCATS).
Records with an inconclusive call do not appear. Activity calls are given as the source filed them. Unless noted, calls follow the shape of the dose curve; as a rule, active = well fitted curve in the direction sought with a large enough effect; inconclusive = small, poorly fitted or top-dose-only effect, or another doubt; inactive = no such curve, though single readings can be large; an effect the other way counts as inactive or inconclusive.

Key:
[1] = P-glycoprotein substrates identified in KB-8-5-11 adenocarcinoma cell line, qHTS therapeutic library screen (AID 1346987); also: nearly all actives have a fitted effect of over 65% in size
Method in brief: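 KB-8-5-11, a colchicine-selected P-gp-overexpressing KB-3-1 subline, was grown without colchicine for the assay. Cells were seeded at 500 cells/well, dosed in concentration-response and incubated 72 h at 37 degree C, 5% CO2. Viability was read by CellTiter-Glo luminescence.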

[2] = NS1 protein of Zika virus - qHTS assay to identify small molecule inhibitors in human HEK 293 cells (AID 1347053); also: nearly all actives have a fitted effect of over 55% in size; also: potency is read from the fitted curve at half-maximal effect
Method in brief: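 HEK 293; 20 h pre-culture, 37 C/5% CO2; cpd 1 h pre-infection; ZIKV MR766, MOI = 0.5, 24 h, 37 C; TR-FRET NS1 readout (two anti-NS1 Abs); norm. to no-virus vs infected.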

[3] = qHTS of pediatric cancer cell lines to identify multiple opportunities for drug repurposing: Primary screen for TC32 cells (AID 1347089); also: nearly all actives have a fitted effect of over 60% in size
Method in brief: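 Measured quantity: luminescence from CellTiter-Glo, reflecting metabolically active TC32 cells following 48 h of compound. Curves came straight from multi-point titrations, with 8 or 11 points in primary and 11 in confirmatory screening.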

[4] = qHTS of pediatric cancer cell lines to identify multiple opportunities for drug repurposing: Primary screen for DAOY cells (AID 1347090); also: nearly all actives have a fitted effect of over 55% in size; also: potency is read from the fitted curve at half-maximal effect
Method in brief: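 Eight- or eleven-point concentration series, 48 h treatment at 37 degrees C in growth media; readout CellTiter-Glo luminescence. Potency and efficacy were taken from the concentration-response curves.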

[5] = qHTS assay to identify small molecule inhibitors of chordoma cells - UCH-1 (AID 1259355); also: nearly all actives have a fitted effect of over 55% in size
Method in brief: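 Luminescent ATP read-out (CellTiter-Glo, 30min at room temperature) measured viability of UCH-1 cells exposed for 48hr to test drugs at 15 concentrations, co-dosed with a five-agent combination of auranofin, camptothecin, doxorubicin, rubitecan and topotecan.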

[6] = qHTS assay to identify small molecule inhibitors of chordoma cells - UCH-2 (AID 1259356); also: series mostly up to about 46 µM
[7] = P-glycoprotein substrates identified in KB-3-1 adenocarcinoma cell line, qHTS therapeutic library screen (AID 1346986); also: nearly all actives have a fitted effect of over 60% in size
Method in brief: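 Resistance attributable to P-gp was assessed by comparing AC50 in KB-8-5-11 with parental KB-3-1 and by tariquidar reversal. Cells were exposed 72 h and viability read by CellTiter-Glo.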

[8] = target: T1, Tyrosine-protein phosphatase non-receptor type substrate 1 (Homo sapiens) + Leukocyte surface antigen CD47 (Homo sapiens) (UniProt P78324+Q08722); assay: CD47-SIRPalpha protein protein interaction - LANCE assay qHTS validation (AID 1347057; active = well fitted curve in the direction sought with a large enough effect in the signal ratio, with a control signal flat, not every such curve was filed as active; the % refers to the signal ratio; also: series mostly up to about 38 µM)
Method in brief: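 First, His-tagged CD47 and Eu-labelled anti-His antibody met the compound for 30 min; next, site-specifically biotinylated SIRPalpha was added for 30 min; finally streptavidin-APC was added before reading the TR-FRET ratio.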

[9] = target: T1, Tyrosine-protein phosphatase non-receptor type substrate 1 (Homo sapiens) + Leukocyte surface antigen CD47 (Homo sapiens); assay: CD47-SIRPalpha protein protein interaction - HTRF assay qHTS validation (AID 1347058; active = well fitted curve in the direction sought with a large enough effect in the signal ratio, not every such curve was filed as active; the % refers to the signal ratio; also: series mostly up to about 38 µM)
Method in brief: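 TR-FRET read (Ch1/Ch2 ratio) of soluble extracellular CD47 and Avi-biotinylated SIRPalpha domains in PBS pH 7.4 with 0.05% IGEPAL; 7-point compound titration. Sequential 30 min room-temperature steps; non-biotinylated SIRPalpha as control inhibitor.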

[10] = target: T1, Tyrosine-protein phosphatase non-receptor type substrate 1 (Homo sapiens) + Leukocyte surface antigen CD47 (Homo sapiens); assay: CD47-SIRPalpha protein protein interaction - Alpha assay qHTS validation (AID 1347059);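 also: bead proximity luminescence from CD47 binding SIRPalpha after compound preincubation with SIRPalpha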
Method in brief: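 Soluble extracellular domains: Avi-tag biotinylated SIRPalpha (25 nM) preincubated 30 min RT with compound, then 6His-CD47 (12.5 nM) 30 min; Ni-NTA acceptor and streptavidin donor beads (10 ug/mL) 30 min, AlphaScreen read. PBS pH 7.4, 0.05% IGEPAL.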

[11] = target: Atrial natriuretic peptide receptor 1 (Homo sapiens) (UniProt P16066); assay: Natriuretic polypeptide receptor (hNpr1) antagonism - Pilot screen (AID 1347049; calls by dose curve;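 also: agonist-evoked cGMP luminescence read 20 min after hNppA addition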; also: potency is read from the fitted curve at half-maximal effect)
Method in brief: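 HEK293 cells co-expressing hNpr1 and the GloSensor pGS-40F cGMP luciferase sensor were preloaded with 2% GloSensor reagent for 2 h. Compounds were added for 30 min at room temperature, then cells were stimulated with 0.1 nM hNppA for 20 min before luminescence readout.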

[12] = target: Parathyroid hormone/parathyroid hormone-related peptide receptor (Homo sapiens) (UniProt Q03431); assay: qHTS for PTHR1 Agonists: Optimization Screen against the NCGC LOPAC library (AID 1347079);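 also: GloSensor cAMP luminescence in HEK-293 GP2 cells expressing human PTHR1 with IBMX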
Method in brief: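 Agonist readout: GloSensor cAMP luminescence, read after 15 min at room temperature. HEK-293-derived GP2 line carries PTHR1; compounds tested as a titration for 1 hr at 37C in presence of IBMX. M-PTH (1-15) served as control.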

[13] = target: Atrial natriuretic peptide receptor 2 (Homo sapiens) (UniProt P20594); assay: Natriuretic polypeptide receptor (hNpr2) antagonism - Pilot subtype selectivity assay (AID 1347050; calls by dose curve; also: potency is read from the fitted curve at half-maximal effect)
Method in brief: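 cGMP-sensor HEK293/hNpr2 cells; 2% GloSensor reagent 2 h RT; compounds 30 min; baseline luminescence read; 1 nM hNppC agonist 20 min RT; final luminescence read by CCD camera. Antagonism = reduced post-agonist signal.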

[14] = Natriuretic polypeptide receptor (hNpr1) antagonism - Pilot counterscreen GloSensor control cell line (AID 1347045; calls by dose curve; also: potency is read from the fitted curve at half-maximal effect)
Method in brief: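 HEK293 cGMP GloSensor cells preloaded 2 h with 2% GloSensor reagent, then compound 30 min before baseline luminescence read. Stimulated with 50 uM sodium nitroprusside, 20 min at room temperature, then read again; counterscreen for Npr1 antagonism.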

Measured: Potency

Chain of Parathyroid hormone/parathyroid hormone-related peptide receptor (Homo sapiens) (Q03431 whole entry, looked up): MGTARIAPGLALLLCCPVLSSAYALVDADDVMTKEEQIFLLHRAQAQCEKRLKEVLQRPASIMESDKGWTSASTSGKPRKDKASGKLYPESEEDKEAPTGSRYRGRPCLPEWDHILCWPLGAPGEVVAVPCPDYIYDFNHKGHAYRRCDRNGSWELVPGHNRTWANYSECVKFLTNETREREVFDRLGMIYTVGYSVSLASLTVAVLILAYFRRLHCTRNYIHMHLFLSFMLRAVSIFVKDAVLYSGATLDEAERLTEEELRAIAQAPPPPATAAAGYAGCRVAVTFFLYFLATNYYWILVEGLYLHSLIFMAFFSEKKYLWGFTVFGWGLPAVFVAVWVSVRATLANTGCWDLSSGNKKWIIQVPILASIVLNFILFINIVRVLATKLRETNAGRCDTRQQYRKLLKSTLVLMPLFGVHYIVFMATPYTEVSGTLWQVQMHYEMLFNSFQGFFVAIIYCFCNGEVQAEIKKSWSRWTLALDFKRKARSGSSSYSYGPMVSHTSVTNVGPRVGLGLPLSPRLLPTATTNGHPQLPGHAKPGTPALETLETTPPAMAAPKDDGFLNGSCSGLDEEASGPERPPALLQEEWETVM
Chain of Atrial natriuretic peptide receptor 1 (Homo sapiens) (P16066 whole entry, looked up): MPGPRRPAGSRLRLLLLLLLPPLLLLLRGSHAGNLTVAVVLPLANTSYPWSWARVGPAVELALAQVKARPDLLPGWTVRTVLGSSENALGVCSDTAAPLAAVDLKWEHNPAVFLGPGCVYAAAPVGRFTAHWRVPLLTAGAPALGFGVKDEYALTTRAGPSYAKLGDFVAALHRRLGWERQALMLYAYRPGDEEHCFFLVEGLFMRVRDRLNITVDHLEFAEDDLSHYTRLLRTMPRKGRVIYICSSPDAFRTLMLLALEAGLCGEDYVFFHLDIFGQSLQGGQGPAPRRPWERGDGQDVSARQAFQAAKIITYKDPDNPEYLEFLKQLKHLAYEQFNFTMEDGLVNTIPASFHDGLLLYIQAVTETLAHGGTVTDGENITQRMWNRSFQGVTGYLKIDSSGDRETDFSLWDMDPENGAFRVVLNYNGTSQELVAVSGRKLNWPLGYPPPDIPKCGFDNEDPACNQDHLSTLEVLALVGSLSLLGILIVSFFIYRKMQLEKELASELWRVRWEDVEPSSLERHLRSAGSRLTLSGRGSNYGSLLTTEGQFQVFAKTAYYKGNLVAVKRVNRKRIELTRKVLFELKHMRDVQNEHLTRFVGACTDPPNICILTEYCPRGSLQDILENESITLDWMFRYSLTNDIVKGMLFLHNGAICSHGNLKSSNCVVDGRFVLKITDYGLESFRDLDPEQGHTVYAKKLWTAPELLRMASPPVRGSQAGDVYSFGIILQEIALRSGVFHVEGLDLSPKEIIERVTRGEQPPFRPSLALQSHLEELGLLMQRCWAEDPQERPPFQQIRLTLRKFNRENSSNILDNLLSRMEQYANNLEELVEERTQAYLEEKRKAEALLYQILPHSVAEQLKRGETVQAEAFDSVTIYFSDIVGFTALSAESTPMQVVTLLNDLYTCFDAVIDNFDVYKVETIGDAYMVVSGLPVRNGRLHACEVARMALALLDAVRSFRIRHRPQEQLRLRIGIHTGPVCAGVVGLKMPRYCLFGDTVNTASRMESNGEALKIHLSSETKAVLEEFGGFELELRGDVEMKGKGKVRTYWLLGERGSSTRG
T1 sequence (P78324 whole entry, looked up): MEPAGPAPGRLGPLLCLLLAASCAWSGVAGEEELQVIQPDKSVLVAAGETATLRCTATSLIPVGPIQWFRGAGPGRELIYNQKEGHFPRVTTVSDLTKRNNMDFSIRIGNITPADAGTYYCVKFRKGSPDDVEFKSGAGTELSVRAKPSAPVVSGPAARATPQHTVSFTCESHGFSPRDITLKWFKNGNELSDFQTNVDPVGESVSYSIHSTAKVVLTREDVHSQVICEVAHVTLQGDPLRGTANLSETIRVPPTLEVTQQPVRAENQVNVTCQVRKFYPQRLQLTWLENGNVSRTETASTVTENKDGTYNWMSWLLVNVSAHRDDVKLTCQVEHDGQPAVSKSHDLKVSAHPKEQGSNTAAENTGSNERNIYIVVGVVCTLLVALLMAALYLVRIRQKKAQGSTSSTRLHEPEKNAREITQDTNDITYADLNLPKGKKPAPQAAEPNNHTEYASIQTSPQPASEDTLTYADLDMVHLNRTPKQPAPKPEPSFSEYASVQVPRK
T1 sequence (Q08722 whole entry, looked up): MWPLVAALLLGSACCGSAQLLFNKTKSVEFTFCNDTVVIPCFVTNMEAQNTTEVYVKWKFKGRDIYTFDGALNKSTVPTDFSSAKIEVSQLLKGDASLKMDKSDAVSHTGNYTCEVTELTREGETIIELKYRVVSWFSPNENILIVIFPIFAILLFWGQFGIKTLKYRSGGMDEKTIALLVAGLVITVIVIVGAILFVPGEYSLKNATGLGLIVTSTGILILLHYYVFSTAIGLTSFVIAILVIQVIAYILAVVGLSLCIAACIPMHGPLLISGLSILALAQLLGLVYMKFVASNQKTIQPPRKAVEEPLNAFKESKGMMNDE
Chain of Atrial natriuretic peptide receptor 2 (Homo sapiens) (P20594 whole entry, looked up): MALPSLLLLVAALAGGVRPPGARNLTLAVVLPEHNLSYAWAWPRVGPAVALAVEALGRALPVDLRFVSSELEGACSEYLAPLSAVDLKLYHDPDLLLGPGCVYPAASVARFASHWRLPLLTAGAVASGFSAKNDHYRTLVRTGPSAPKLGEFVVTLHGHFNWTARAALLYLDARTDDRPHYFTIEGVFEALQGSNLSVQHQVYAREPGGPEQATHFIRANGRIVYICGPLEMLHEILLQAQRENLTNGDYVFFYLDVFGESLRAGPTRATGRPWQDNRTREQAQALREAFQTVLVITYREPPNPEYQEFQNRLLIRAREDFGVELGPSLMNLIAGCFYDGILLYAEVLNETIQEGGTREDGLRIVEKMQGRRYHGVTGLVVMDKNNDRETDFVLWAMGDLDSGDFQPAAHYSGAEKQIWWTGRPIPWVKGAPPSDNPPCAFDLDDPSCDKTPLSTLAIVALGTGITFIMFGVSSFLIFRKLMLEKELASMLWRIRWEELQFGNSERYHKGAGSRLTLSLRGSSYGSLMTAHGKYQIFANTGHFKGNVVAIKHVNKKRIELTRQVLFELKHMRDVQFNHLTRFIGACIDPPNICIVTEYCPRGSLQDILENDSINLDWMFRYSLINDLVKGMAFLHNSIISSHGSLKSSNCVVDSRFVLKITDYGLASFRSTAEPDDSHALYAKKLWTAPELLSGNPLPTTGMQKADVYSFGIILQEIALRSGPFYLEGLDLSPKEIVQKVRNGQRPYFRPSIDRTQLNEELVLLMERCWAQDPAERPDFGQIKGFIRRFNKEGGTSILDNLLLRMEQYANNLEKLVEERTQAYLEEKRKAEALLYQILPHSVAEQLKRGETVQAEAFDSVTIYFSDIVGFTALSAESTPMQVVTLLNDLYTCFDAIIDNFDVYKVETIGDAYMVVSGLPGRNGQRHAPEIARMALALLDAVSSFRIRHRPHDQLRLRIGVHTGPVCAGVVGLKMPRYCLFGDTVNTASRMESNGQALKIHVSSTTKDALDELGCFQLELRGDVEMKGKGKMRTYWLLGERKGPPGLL

CO[C@@]1(NC(=O)Cc2cccs2)C(=O)N2C(C(=O)O)=C(COC(N)=O)CS[C@@H]21
inactive: [1] | [2] | [3] | [4]

Oc1c(Br)cc(Br)c2cccnc12
inactive: [5] | [3]
active: [4] 16.8 µM

CN1[C@@H]2CC[C@H]1CC(OC(c1ccccc1)c1ccccc1)C2 (stereo not given in full)
inactive: [6] | [7] | [1]

CC(=O)c1ccc(OCC(=O)N2CCCCC2)cc1
inactive: [7] | [1] | [2] | [3] | [4]

CCCCC1C(=O)N(c2ccccc2)N(c2ccc(O)cc2)C1=O (stereo not given)
inactive: [5] | [6]
active: [2] 3.98 µM | [4] 5.31 µM

O=[N+]([O-])c1ccc(CNc2nc(NCc3cccc(C(F)(F)F)c3)nc3nc[nH]c23)cc1
inactive: [7] | [2] | [8] | [9] | [10]

N=C(N)N
inactive: [1] | [2] | [3] | [4]

N#C/C(=C\c1ccc(-c2cc(Cl)ccc2Cl)o1)C(=O)Nc1cccc2ncccc12
inactive: [11] | [8] | [10] | [12]

CCC(CO)Nc1nc(NCc2ccccc2)c2ncn(C(C)C)c2n1 (stereo not given)
inactive: [2]

CCCCCCCCc1ccc(-c2ccc(C(=O)O)cc2)cc1
inactive: [11] | [13] | [2] | [12]

C[N+](C)(CCCCCC[N+](C)(C)CCCN1C(=O)c2cccc3cccc(c23)C1=O)CCCN1C(=O)c2cccc3cccc(c23)C1=O
inactive: [11] | [13] | [12]

Cc1ccc(O)c(N=Nc2ccccc2)n1
active: [14] 7.36 µM | [11] 16.9 µM | [13] 10.4 µM
inactive: [8]

S=c1[nH]c(-c2ccccc2)cn1-c1ccccc1
inactive: [2] | [8] | [9]

COc1ccc(Br)cc1S(=O)(=O)NC(=O)/C=C/c1ccccc1Cc1ccc2ccccc2c1
inactive: [2] | [8] | [9]

O=C(Nc1ccc2[nH]ncc2c1)C1CCC1
inactive: [2] | [8] | [9]

CC(C)Cc1ccc([C@H](C)C(=O)O)cc1
inactive: [14] | [11] | [2] | [8] | [9] | [10] | [12]

O=C(O)c1cc(=O)c2c(Cl)cc(Cl)cc2[nH]1
inactive: [14] | [11] | [13] | [2] | [8] | [9] | [10] | [12]

Nc1nc(Nc2ccccc2)nc2c1ncn2[C@@H]1O[C@H](CO)[C@@H](O)[C@H]1O
inactive: [11] | [2] | [8] | [9] | [10] | [12]

O=C(/C=C/c1ccc(O)cc1)c1ccc(O)cc1O
inactive: [2] | [8] | [10] | [12]
active: [11] 30.1 µM

Nc1ccn([C@@H]2O[C@H](CO)[C@@H](O)[C@@H]2O)c(=O)n1
inactive: [2]

NCCCCC(=O)O
inactive: [11] | [13] | [2] | [12]

NCCCCCCCCCCN
inactive: [11] | [2] | [8] | [9] | [12]

CC(=O)SCC[N+](C)(C)C
inactive: [14] | [11] | [13] | [8] | [9] | [10]

CC(C)NC[C@@H](O)c1ccc(O)c(O)c1
inactive: [11] | [2] | [8] | [10]

CSc1nc(N)c2ncn([C@@H]3O[C@H](COP(=O)(O)OP(=O)(O)OP(=O)(O)O)[C@@H](O)[C@H]3O)c2n1
inactive: [14] | [11] | [8] | [9] | [10] | [12]
